From PubChem BioAssay (NCATS) come the findings set out here.

Inconclusive results are not listed. Entries that show only a call come without a potency. Active and inactive are the calls of the source. Calls follow the shape of the dose curve; as a rule, active = well fitted inhibition curve with a large enough effect; inconclusive = small, poorly fitted or top-dose-only effect; inactive = flat fitted curve, though single readings scatter.

This experiment deals with Calcium and integrin-binding protein 1 (Homo sapiens) (UniProt Q99828). The experiment can be described thus: Primary qHTS for Identification of Calcium Integrin Binding Protein 1 (CIB1) Competitor (AID 1508620).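 Also: GST tagged CIB1 binding a fluorescein labelled alphaIIb integrin peptide tracer; top concentration of the series differs between compounds.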 The note with it: CIB1-GST / FITC-alphaIIb peptide fluorescence polarization; series mostly up to 57.7 µM; activity change, negative = inhibition: at the top concentration. The source says: Assay Provider: Ulhas P. Naik, PhD Sidney Kimmel Medical College Thomas Jefferson University, Philadelphia, PA Primary function of platelets is to maintain hemostasis. At the site of vascular injury, platelets adhere to adhesive proteins such as collagen and von Willebrand factor. Adherent platelets are activated and generate soluble platelet agonists such as thrombin, ADP and thromboxane A2. Following exposure of circulating platelets to these agonists, results in platelet shape change, granule secretion and activation of platelet integrin alphaIIb-beta3. Ligand binding to activated integrin alphaIIb-beta3 triggers outside-in signaling, leading to platelet aggregation, stabilization of platelet plug, and clot retraction. Upon atherosclerotic plaque rupture also causes platelet plug formation, which underlies a number of cardiovascular diseases such as myocardial infraction and stroke. A number of anti-platelet drugs such as aspirin, clopidogrel, prasugrel, vorapaxar, and eptifibatide are currently available to prevent the thrombotic complications. However, these anti-platelet agents have several limitations including inherent variability in individual responses, developing resistance, and serious bleeding side effects. For these reasons they are not suitable for long-term protection. Based on the experiences with current anti-platelet drugs, it appears that the most useful therapeutic approach is to intersect the secondary responses such as integrin outside-in signaling or recruitment of platelets by TxA2 and secreted ADP. Compounds, which can largely preserve the primary hemostatic function of platelets but inhibit secondary response will be most desired therapeutic agents for treatment of cardiovascular disease. CIB1 is a calcium integrin binding protein, which specifically interact with the alphaIIb subunit of integrin alphaIIb-beta3. Binding of CIB1 to alphaIIb regulates the outside-in signaling in platelets, which is needed for thrombus stabilization and thrombus growth. […] Therefore, we propose that discovery of a small molecule that can prevent the association of CIB1 and alphaIIb-beta3 will be a potential anti-platelet agent that can block the thrombus formation without undue effect on hemostasis. Reference: [1] Naik MU, Nigam A, Manrai P, et al. CIB1 deficiency results in impaired thrombosis: the potential role of CIB1 in outside-in signaling through integrin alpha IIb beta 3. J Thromb Haemost.
Calcium and integrin-binding protein 1 (Homo sapiens), sequence (Q99828 whole entry, looked up): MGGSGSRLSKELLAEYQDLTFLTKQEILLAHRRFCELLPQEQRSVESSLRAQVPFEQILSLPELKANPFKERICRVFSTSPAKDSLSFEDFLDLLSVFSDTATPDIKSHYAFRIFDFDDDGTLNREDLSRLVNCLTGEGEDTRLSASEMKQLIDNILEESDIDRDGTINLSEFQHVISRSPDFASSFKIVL
PROTOCOL TABLES SEQUENCE No. (1, 2, 3, etc.); […] (e.g., Cells, Incubation, Reagent, etc.); VALUE and DESCRIPTION. 1; Reagent; 3 uL; Protein or buffer (4/3x) 2; Compound; 46 nL; Control inhibitor / compound library 3; Time; 15 min; Room temperature incubation 4; Reagent; 1 uL; Fluorescent labeled peptide (4x) 5; Time; 1000 rpm; Centrifuge 6; Time; 15 min; Room temperature incubation 7; Detection; Ex 480/ Em 540; ViewLux Fluorescence Read NOTES (numbers refer to sequence above) 1; Protein Mixture: C1B1-GST (final concentrations of 1 uM). […] 3; Room temperature incubation. 4; Fluorescent Labeled Peptide: FITC-aIIb (final concentration of 100 nM). Sequence of alphaIIb peptide: Acetyl-[…]-FITC (purity is 95.83%). 5; Centrifuge 1000 rpm (164 g) for 15 seconds. 6; Room temperature incubation. 7; ViewLux Fluorescent Polization Read: excitation = 480(20) / emission = 540(25) S and P; FITC Dichroic mirror.
On the technique in general: qHTS replaces the single test concentration by a dilution series.
`O=Nc1c(-c2c(O)[nH]c3cc(Br)ccc23)[nH]c2ccccc12`: the “activity change, negative = inhibition” value is -18.4% (inactive).
For `Nc1ncn([C@H]2C[C@H](O)[C@@H](CO)O2)c(=O)n1`, the Potency result is “inactive”.
As to `O=P(O)(O)C(O)(Cn1ccnc1)P(=O)(O)O`, the “activity change, negative = inhibition” value is -1.34% [at 30.2 µM] (inactive).
As for `Oc1ccc(-c2nc(-c3ccc(F)cc3)c(-c3ccncc3)[nH]2)cc1`, the “activity change, negative = inhibition” value was 1.58% (inactive).
For the molecule `CCN(CC)CCOc1ccc(Cc2ccccc2)cc1`, the Potency result was “inactive”.
Same read-out and setting: under `COc1ccccc1N1CCN(CCN(C(=O)C2CCCCC2)c2ccccn2)CC1` stands “inactive”.
As for `CCOC(=O)C(C)Oc1cccc2c(=O)n(CC(=O)Nc3ccc4c(c3)OCCO4)ccc12` (stereo not given), the “activity change, negative = inhibition” value is -1.63% (inactive).
Turning to `COc1cc(C(C)=O)ccc1OCCCN1CCC(c2noc3cc(F)ccc23)CC1`, the Potency entry is “inactive”.
Still for that read-out and setting: under `S=c1nc[nH]c2nc[nH]c12` stands “inactive”.
Turning to `O=c1c(O)c(-c2cc(O)c(O)c(O)c2)oc2cc(O)cc(O)c12`, the “activity change, negative = inhibition” value is -19.3% (inactive).
Regarding `CCCS(=O)c1ccc2nc(NC(=O)OC)[nH]c2c1` (stereo not given), the Potency result is “inactive”.
The same measure, in the same setting: under `OC(CN1CCN(c2cccc(Cl)c2)CC1)C(c1ccccc1)c1ccccc1` (stereo not given) stands “inactive”.
`Cc1cccc(-c2[nH]ncc2-c2ccc3ncccc3n2)n1`: the “activity change, negative = inhibition” value was -0.976% (inactive).
For the molecule `O=C(NCCO[N+](=O)[O-])c1cccnc1`, the Potency entry was “inactive”.
As to `CC(C)(S)[C@@H](N)C(=O)O`, the “activity change, negative = inhibition” value was 6.32% (inactive).
Turning to `N=C(N=C(N)N)N1CCOCC1`, the Potency result was “inactive”.
Regarding `CC1(C)NC(=O)N(c2ccc([N+](=O)[O-])c(C(F)(F)F)c2)C1=O`, the Potency result was “inactive”.
Consider `CC(C)[N+]1(C)[C@@H]2CC[C@H]1CC(OC(=O)C(CO)c1ccccc1)C2` (stereo not given in full), for which the “activity change, negative = inhibition” value is -2.1% (inactive).
On to `CC(C)[C@H](N)C(=O)OCCOCn1cnc2c(=O)[nH]c(N)nc21`, for which the Potency entry was “inactive”.
`O=C(CS(=O)Cc1ccco1)NCC=CCOc1cc(CN2CCCCC2)ccn1` (stereo not given): the “activity change, negative = inhibition” value was -3.98% (inactive).
`O=C(NCC1CCCCN1)c1cc(OCC(F)(F)F)ccc1OCC(F)(F)F` (stereo not given): the Potency entry is “inactive”.
With `Cc1cccc(C#Cc2ccccc2)n1`, the “activity change, negative = inhibition” value is -4.66% (inactive).
On the same count and under the same terms, under `CCOC(=O)C1=C[C@@H](OC(CC)CC)[C@H](NC(C)=O)[C@@H](N)C1` stands 5.6% (inactive).
Still for that read-out and setting: under `Nc1ccn([C@@H]2O[C@H](CO)[C@@H](O)C2O)c(=O)n1` (stereo not given in full) stands 2.56% (inactive).
Regarding `CCC1=C(C)CN(C(=O)NCCc2ccc(S(=O)(=O)NC(=O)NC3CCC(C)CC3)cc2)C1=O` (stereo not given), the Potency entry was “inactive”.
For `CCN(CC)CCOc1ccc(Nc2ncc3cc(-c4c(Cl)cccc4Cl)c(=O)n(C)c3n2)cc1`, the “activity change, negative = inhibition” value is -0.228% (inactive).
Take `COC1=C(OC)C(=O)C(CCCCCCCCCCO)=C(C)C1=O`: the “activity change, negative = inhibition” value is -3.11% (inactive).
For `CNC[C@H](O)c1ccc(O)c(O)c1`, the Potency result is “inactive”.
The same measure, in the same setting: under `COc1cc2nc(N3CCN(C(=O)C4CCCO4)CC3)nc(N)c2cc1OC` (stereo not given) stands “inactive”.
Regarding `COc1cc2c(cc1OC)C1CC(=O)C(CC(C)C)CN1CC2` (stereo not given), the “activity change, negative = inhibition” value was -3.74% (inactive).
For the molecule `CN(C)C(=O)COC(=O)Cc1ccc(OC(=O)c2ccc(N=C(N)N)cc2)cc1`, the Potency entry was “inactive”.
As to `CCOc1cc(CC(=O)N[C@@H](CC(C)C)c2ccccc2N2CCCCC2)ccc1C(=O)O`, the “activity change, negative = inhibition” value was -9.01% (inactive).
Same read-out and setting: under `O=C(CCc1ccc(O)cc1)c1c(O)cc(O)cc1O` stands -2.37% (inactive); under `CN(C)CCc1c[nH]c2ccc(Cn3cncn3)cc12`, -3.07% (inactive).
As to `CCCCN(CCCC)CCC(O)c1cc2c(Cl)cc(Cl)cc2c2cc(C(F)(F)F)ccc12` (stereo not given), the Potency result is “inactive”.
The same measure, in the same setting: under `O=C(NOCC1CC1)c1ccc(F)c(F)c1Nc1ccc(I)cc1Cl` stands “inactive”.
On to `CNC[C@@H](O)[C@@H](O)[C@H](O)[C@H](O)CO`, for which the “activity change, negative = inhibition” value was 3.83% (inactive).
As to `O=C(c1ccccc1)c1ccc2n1CCC2C(=O)O` (stereo not given), the Potency result was “inactive”.
The same measure, in the same setting: under `CCC[C@@H]1C[C@@H](C(=O)N[C@@H]([C@H]2O[C@H](SC)[C@H](O)[C@@H](O)[C@H]2O)[C@@H](C)O)N(C)C1` stands “inactive”.
For `CCCCCCCCCCCCCCCCCCCCCCO`, the “activity change, negative = inhibition” value was 4.06% (inactive).
